Reference: PubChem BioAssay AID1159580 (chemical genetic matrix, 2015)
“And” between values parts separate entries of the source, which are not always exact repeats. Equal values may be shown once. In all, about 5,500 compounds went through this assay and about 2,000 (36%) were called active. Inconclusive results (about 18%) are left out. Rule as the data show it: active = normalized growth mostly below about 0.91 (no sharp cut-off); inconclusive = no clear call, values can overlap the other calls; inactive = mostly above about 0.92. The list shows a part of the results.

Test: chemical genetic growth profiling, strain panel (AID 1159580);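 also: tested at 20 µM; growth read once vehicle control cultures reached saturation at 30 °C; 1 = growth at the plate median or of vehicle wells; lower values mean less growth of the strain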
Settings: S. cerevisiae deletion strains, growth OD

Measured: normalized growth

CC(C)CC(N(C)C)C1(c2ccc(Cl)cc2)CCC1 (stereo unspecified)
inactive: locus YAL013W, strain DEP1, active compounds read low 1 | locus YAL021C, strain ccr4, active compounds read low 0.987 | locus YAL026C, strain drs2, active compounds read low 1.01 | locus YAL030W, strain snc1, active compounds read low 1.01 | locus YBL061C, strain skt5, active compounds read low 1 | locus YBR009C, strain hhf1, active compounds read low 1 | locus YBR021W, strain FUR4, active compounds read low 0.952 | locus YBR023C, strain chs3, active compounds read low 1.01 | locus YBR171W, strain sec66, active compounds read low 1.01 | locus YBR229C, strain ROT2, active compounds read low 0.999 | locus YBR231C, strain swc5, active compounds read low 1.02 | locus YBR279W, strain paf1, active compounds read low 1.01 | locus YCL011C, strain gbp2, active compounds read low 0.999 | locus YCL016C, strain dcc1, active compounds read low 0.994 | locus YCL029C, strain bik1, active compounds read low 1.02 | locus YCL069W, strain vba3, active compounds read low 1 | locus YCR088W, strain abp1, active compounds read low 1.02 | locus YDL005C, strain med2, active compounds read low 1.01 | locus YDL035C, strain GPR1, active compounds read low 1.02 | locus YDL040C, strain nat1, active compounds read low 0.999 | locus YDL074C, strain BRE1, active compounds read low 1 | locus YDL101C, strain DUN1, active compounds read low 1 | locus YDL134C, strain PPH21, active compounds read low 1.01 | locus YDL185W, strain tfp1, active compounds read low 1.01 | locus YDL192W, strain arf1, active compounds read low 1.02 | locus YDR001C, strain nth1, active compounds read low 0.994 | locus YDR069C, strain doa4, active compounds read low 1.03 | locus YDR101C, strain arx1, active compounds read low 1.01 | locus YDR137W, strain rgp1, active compounds read low 1.12 | locus YDR150W, strain NUM1, active compounds read low 1.01 | locus YDR159W, strain sac3, active compounds read low 0.994 | locus YDR162C, strain NBP2, active compounds read low 0.99 | locus YDR195W, strain ref2 1.04 | locus YDR297W, strain sur2, active compounds read low 1.01 | locus YDR318W, strain mcm21, active compounds read low 1.02 | locus YDR334W, strain swr1, active compounds read low 1.01 | locus YDR335W, strain msn5, active compounds read low 1 | locus YDR388W, active compounds read low 1.02 | locus YDR392W, strain spt3, active compounds read low 0.976 | locus YDR502C, strain sam2, active compounds read low 1.01 | locus YEL003W, strain gim4, active compounds read low 1 | locus YEL037C, strain rad23, active compounds read low 1.01 | locus YEL061C, strain CIN8 (second series), active compounds read low 1 | locus YEL061C, strain CIN8, active compounds read low 0.993 | locus YER015W, strain faa2, active compounds read low 0.982 | locus YER016W, strain bim1, active compounds read low 1 | locus YER110C, active compounds read low 1.01 | locus YER111C, strain swi4, active compounds read low 1.01 | locus YER155C, strain BEM2 (second series), active compounds read low 1.03 | locus YER155C, strain BEM2, active compounds read low 0.969 | locus YER167W, strain BCK2, active compounds read low 0.983 | locus YFR010W, strain ubp6, active compounds read low 1.02 | locus YGL078C, strain dbp3, active compounds read low 1 | locus YGL086W, strain mad1, active compounds read low 1.01 | locus YGL167C, strain pmr1, active compounds read low 0.997 | locus YGL173C, strain kem1, active compounds read low 1 | locus YGL227W, strain vid30, active compounds read low 1.01 | locus YGL240W, strain doc1, active compounds read low 1.03 | locus YGL248W, strain PDE1, active compounds read low 0.999 | locus YGL253W, strain hxk2, active compounds read low 1 | locus YGR078C, strain PAC10, active compounds read low 1.01 | locus YGR135W, strain pre9, active compounds read low 1.02 | locus YGR229C, strain SMI1, active compounds read low 0.986 | locus YGR252W, strain gcn5, active compounds read low 1.03 | locus YHR013C, strain ard1, active compounds read low 1.02 | locus YHR027C, strain rpn1, active compounds read low 1 | locus YHR030C, strain SLT2, active compounds read low 1.01 and 1.02 | locus YHR079C, strain IRE1 (second series), active compounds read low 1.01 | locus YHR079C, strain IRE1, active compounds read low 1.01 | locus YHR094C, strain hxt1, active compounds read low 1.01 | locus YHR129C, strain ARP1, active compounds read low 1 | locus YHR142W, strain chs7, active compounds read low 1 | locus YHR200W, strain rpn10, active compounds read low 1.02 | locus YIL066C, strain RNR3, active compounds read low 0.997 | locus YIL073C, strain SPO22, active compounds read low 1.02 | locus YIL125W, strain kgd1, active compounds read low 1 | locus YIR030C, strain dcg1, active compounds read low 1.01 | locus YJL092W, strain hpr5, active compounds read low 1 | locus YJL095W, strain BCK1 (second series), active compounds read low 1 | locus YJL095W, strain BCK1, active compounds read low 1.01 and 0.998 | locus YJL115W, strain asf1, active compounds read low 1.02 | locus YJL129C, strain trk1, active compounds read low 1.03 | locus YJL134W, strain LCB3, active compounds read low 1 | locus YJL154C, strain vps35, active compounds read low 1.01 | locus YJL164C, strain tpk1, active compounds read low 0.995 | locus YJL166W, strain qcr8, active compounds read low 1.02 | locus YJL168C, strain set2, active compounds read low 1.01 | locus YJL187C, strain SWE1 (second series), active compounds read low 1.01 | locus YJL187C, strain SWE1, active compounds read low 1.01 | locus YJR043C, strain POL32, active compounds read low 0.999 | locus YJR066W, strain TOR1, active compounds read low 0.961
